An excerpt weighted towards active compounds, which were near 10% of everything screened.
FLuc inh – blocks purified firefly luciferase enzyme activity; P08659; purified P. pyralis luciferase, luminescence, biochemical; 76,000 tested, 2.5% active; Potency, µM (highest dose often 115 µM), most hits filed as inhibitors; further: on the % scale 0 is the no-effect control and ±100 the full control effect; nearly all actives have a fitted effect of over 65% in size
Target sequence (P08659 whole entry, looked up): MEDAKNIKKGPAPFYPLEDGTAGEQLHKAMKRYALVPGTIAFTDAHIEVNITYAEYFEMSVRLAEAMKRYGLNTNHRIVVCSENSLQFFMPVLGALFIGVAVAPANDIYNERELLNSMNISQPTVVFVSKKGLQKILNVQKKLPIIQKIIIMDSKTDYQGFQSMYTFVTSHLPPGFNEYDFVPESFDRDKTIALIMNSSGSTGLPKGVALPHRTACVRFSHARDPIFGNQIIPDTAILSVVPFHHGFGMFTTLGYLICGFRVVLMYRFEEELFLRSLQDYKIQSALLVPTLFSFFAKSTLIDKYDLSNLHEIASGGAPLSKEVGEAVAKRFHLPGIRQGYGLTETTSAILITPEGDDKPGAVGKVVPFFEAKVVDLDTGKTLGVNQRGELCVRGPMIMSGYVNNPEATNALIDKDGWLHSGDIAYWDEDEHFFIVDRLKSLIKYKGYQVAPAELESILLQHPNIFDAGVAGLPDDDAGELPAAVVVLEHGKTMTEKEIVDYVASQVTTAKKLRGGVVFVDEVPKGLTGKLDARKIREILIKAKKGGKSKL
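Cell-free enzyme assay, 10nM P. pyralis luciferase, luciferin and ATP each at 10uM. Inhibition profiled over a 6-point titration, read as luminescence.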
HEK293 tox – cytotoxic compounds in HEK 293 cells | HEK 293 viability, ATP luminescence (CellTiter-Glo), 48-72 h | Potency, µM (highest dose often 115 µM), without a hit: at the highest dose activity change, negative = cytotoxicity, most hits filed as inhibitors | 94,000 tested, 6.6% active | AID 1345083; further: on the % scale 0 is the no-effect control and ±100 the full control effect; nearly all actives have a fitted effect of over 60% in size
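Cells seeded first (HEK 293, 250 cells/well), then compound added by pintool. Incubation ran 48 or 72 hr at 37 degree Celsius. CellTiter-Glo was added and luminescence imaged after 10 min at room temperature.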
3T3 cytotox – cytotoxic compounds in NIH 3T3 cells; NIH 3T3 viability, CellTiter-Glo ATP luminescence, 48-72 h; Potency, µM (titrated, usually from 96.7 µM), for the others: at the highest dose activity change, negative = cytotoxicity, hits mostly inhibitors; 94,000 tested, 4.3% active; AID 1345082; further: on the % scale 0 is the no-effect control and ±100 the full control effect; nearly all actives have a fitted effect of over 55% in size
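Luminescent ATP readout (CellTiter-Glo, 10 min RT) after 48 or 72 hr compound exposure of NIH 3T3 cells seeded at 400 cells/well in 1536-well format; quantitative HTS.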
GPT2 inh – GPT2 alanine aminotransferase inhibition; Q8TD30; Recombinant GPT2, coupled pyruvate oxidase/HRP Amplex Red fluorescence; Potency, µM (doses to about 57.7 µM), for the others: top-dose activity change, negative = inhibition, usual class: inhibitors; 100,000 tested, 0.25% active; AID 1671188; further: on the % scale 0 is the no-effect control and ±100 the full control effect; nearly all actives have a fitted effect of over 60% in size
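Inhibition is scored from Amplex Red fluorescence generated when pyruvate oxidase and HRP act on pyruvate released by GPT2. Reactions contain 10ng/uL enzyme, 250uM a-KG and 2mM L-alanine and run 30 min at room temperature.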
hNpr1 antagonist – blocks ANP-stimulated signaling of human Npr1 receptor | P16066 | HEK293 hNpr1 GloSensor cGMP, ANP-stimulated luminescence | Potency, µM (doses to about 46.3 µM), inactives show at the top dose activity change, negative = inhibition, actives largely listed as inhibitors | 76,000 tested, 1.6% active; calls by dose curve; further: on the % scale 0 is the no-effect control and ±100 the full control effect; nearly all actives have a fitted effect of over 60% in size
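HEK293 cells stably expressing human Npr1 and cGMP GloSensor pGS-40F, loaded 2 h with 2% GloSensor reagent, given compound 30 min at room temperature. Luminescence read before and 20 min after 0.1 nM hNppA.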
NPR1 antag cnf – hNpr1 antagonism, confirmation assay; shares compounds with hNpr1 antagonist; AID 1347044; 1,400 tested, 76% active; HEK293 hNpr1 cGMP GloSensor luminescence, ANP-stimulated; Potency, µM (top dose mostly 57.6 µM), inactives show top-dose activity change, negative = inhibition, most hits filed as inhibitors; calls by dose curve; further: nearly all actives have a fitted effect of over 70% in size
Npr2 selectivity – selectivity test of Npr1 antagonists against human Npr2; shares compounds with hNpr1 antagonist; HEK293 hNpr2 GloSensor cGMP luminescence, CNP-stimulated; Potency, µM (titrated, usually from 57.6 µM), for inactives: top-dose activity change, negative = inhibition, hits mostly inhibitors; 1,400 tested, 67% active; calls by dose curve; further: nearly all actives have a fitted effect of over 70% in size
FLuc counter – FLuc enzyme inhibition, Npr1 counter-screen | shares compounds with hNpr1 antagonist | purified FLuc enzyme, luminescence, Km substrate | Potency, µM (highest dose often 57.6 µM), without a hit: top-dose activity change, negative = inhibition, hits mostly inhibitors | 1,400 tested, 0.7% active; further: 0% is about no effect
GloSensor cGMP – counter-screen for Npr1 antagonists: GloSensor control cell line | HEK293 GloSensor cGMP, SNP-stimulated, luminescence | AID 1347051 | shares compounds with hNpr1 antagonist | Potency, µM (highest dose often 57.6 µM), for inactives: top-dose activity change, negative = inhibition, actives largely listed as inhibitors | 1,400 tested, 69% active; calls by dose curve; further: on the % scale 0 is the no-effect control and ±100 the full control effect; nearly all actives have a fitted effect of over 70% in size
Numbers without * were called inactive; i = inactive; ? = inconclusive; . = no result given; [ ] = dose if it differs, or a comment. Unless noted, the call rests on the fitted dose curve; in most records, active means well fitted curve in the direction sought with a large enough effect; inconclusive means small, poorly fitted or top-dose-only effect, or another doubt; inactive means no such curve, though single readings can be large; an effect the other way counts as inactive or inconclusive. Potency means the concentration at half of the fitted maximal effect.

SMILES	FLuc inh	HEK293 tox	3T3 cytotox	GPT2 inh	hNpr1 antagonist	NPR1 antag cnf	Npr2 selectivity	FLuc counter	GloSensor cGMP
O=C(Nc1ccc(F)cc1)C1CCN(c2cc(C(F)(F)F)ncn2)CC1	i	-30.4%	-32.7%	i	?	21.7µM*	?	-0.5%	24.3µM*
COc1cccc(N2CCN(c3nc(C(=O)NCc4ccccc4F)cs3)CC2)c1	i	44.7µM*	?	?	12.6µM*	27.3µM*	?	-2.8%	?
O=C(Nc1ccccc1)c1cc2n(n1)CC(c1ccc(Br)cc1)OC2 (stereo not given)	i	?	?	i	17.8µM*	27.3µM*	?	-14.1%	?
O=C(NCC1CC1)c1nc2cccnc2n(CCc2ccccc2)c1=O	.	?	?	-1.5%	.	.	.	.	.
COC1CN(c2cccc(F)c2)C12CCN(C(=O)NC(C)(C)C)CC2 (stereo not given)	i	?	-18.1%	i	-0.5%	.	.	.	.
Cc1ccsc1C(=O)N1CCC(Oc2ccccc2)C1 (stereo not given)	.	?	-26.8%	-9.0%	.	.	.	.	.
Cn1nccc1CN1CCn2c(nn(-c3ccc(C(F)(F)F)cc3)c2=O)C1	.	?	?	i	.	?	?	-2.1%	?
O=C(CN1CC2CC(C1)[C@H]1CCCC(=O)N1C2)N1CCN(c2ccc(Cl)cc2)CC1 (stereo not given in full)	i	-19.6%	3.4%	i	5.6%	.	.	.	.
O=C(c1ccc(F)cc1Cl)N1CCN(c2cc(-c3ccc(F)cc3)[nH]n2)CC1	i	?	?	i	11.2µM*	17.2µM*	19.3µM*	-1.1%	15.3µM*
COc1ccc(-c2noc(CC3CCN(C(=O)CCc4cccc(OC)c4)CC3)n2)cc1	i	?	?	i	12.6µM*	21.7µM*	21.7µM*	0.5%	17.2µM*
COc1ccc(CN2CC3(CCN(C(=O)Nc4cccc(C(F)(F)F)c4)CC3)C2=O)cc1	i	?	?	-20.9%	15.8µM*	?	?	0.1%	?
C=CCN(C)C(=O)CC1COc2ccc(C(=O)N(C)C)cc2N1C (stereo not given)	i	-9.3%	-11.9%	2.6%	5.4%	-5.8%	-7.1%	2.0%	-7.0%
CCCc1ccc(S(=O)(=O)N(C)CC2CCOCC2)cc1	i	?	?	i	?	24.3µM*	?	3.0%	19.3µM*
CS(=O)(=O)N1CCC(C2CCNC2)CC1 (stereo not given)	i	-19.2%	-7.0%	i	12.4%	.	.	.	.
O=C(NC1CCCc2c1[nH]c1ccccc21)c1cn(C2CC2)c(=O)c2ccccc12 (stereo not given)	i	?	?	i	-9.8%	.	.	.	.
Cc1nc2c(c(-c3ccc(O)cc3)n1)CN(Cc1cccc3ccccc13)CC2	i	?	?	-13.6%	-16.4%	-21.5%	-12.7%[86.2 µM]	-1.3%[86.2 µM]	i
Cc1ccc(C(C)NC(=O)CN2C(=O)C3(CCNCC3)Nc3ccccc32)cc1 (stereo not given)	i	-11.6%	-1.3%	-17.8%	-1.2%	.	.	.	.
Fc1cccc(-c2cnc(Nc3cccnc3)c3c2CCO3)c1	i	?	?	i	5.3%[70.6 µM]	.	.	.	.
CC(C)N1C(=O)CO[C@H]2CCN(Cc3ccccc3Cl)CC[C@@H]21	i	?	?	0.7%[88.5 µM]	2.82µM*	7.89µM*	11.1µM*	3.2%[86.2 µM]	6.27µM*
O=C(Nc1ccc(F)c(Cl)c1)C1=NO[C@@H]2CN(Cc3cccnc3)C[C@H]12	i	?	?	4.6%[88.5 µM]	28.2µM*	35.3µM*	35.3µM*	-2.9%[86.2 µM]	31.4µM*
COCCn1ccc2c(C3=CCOCC3)nc(-c3cccc4[nH]ncc34)cc21	i	?	?	1.3%[88.5 µM]	-11.2%[70.6 µM]	.	.	.	.
CCc1ccc(C(=O)N2CCC(Cc3nc(-c4ccc(OC)cc4)no3)CC2)cc1	i	?	?	-16.5%	3.55µM*	6.11µM*	9.68µM*	-1.1%	6.85µM*
Cc1nnc2n1CCC(N(C)C(=O)c1ccc3c(c1)OCO3)CC2 (stereo not given)	i	i	i	0.1%	5.1%	.	.	.	.
Cc1cc(CNC(=O)c2cc(-c3ccc(N4CCOCC4)cc3)cc3c2OCCN3C)no1	?	?	?	3.1%	7.0%	.	.	.	.
COc1ccc(C(=O)N2CCCN(c3cc(-c4ccccc4)[nH]n3)CC2)c(C)c1	i	?	?	-25.2%	11.2µM*	17.2µM*	19.3µM*	0.7%	17.2µM*
SMILES	FLuc inh	HEK293 tox	3T3 cytotox	GPT2 inh	hNpr1 antagonist	NPR1 antag cnf	Npr2 selectivity	FLuc counter	GloSensor cGMP
COc1ccc(C(=O)N2CCCN(c3cc(-c4ccccc4)[nH]n3)CC2)c(OC)c1	i	39.8µM*	-19.2%	?	?	24.3µM*	?	1.9%	24.3µM*
CCCCOc1ccc(C(=O)N2CCC(Cc3nc(-c4cnccn4)no3)CC2)cc1	i	?	?	i	?	?	?	3.5%	?
COCCCNC(=O)C(NC(=O)C1CC1)C1CCN(C(=O)c2ccccc2)CC1 (stereo not given)	i	-18.0%	-18.0%	0.6%	-10.7%	.	.	.	.
COc1ccc(CN2CCC3(CC2)CN[S+](=O)([O-])c2ccccc2N3)cc1	i	?	-22.6%	i	0.0%	.	.	.	.
COc1cccc(C(=O)N2CCC(N(C)C3CCOCC3)CC2)c1	i	0.6%	-21.8%	0.3%	-1.8%	.	.	.	.
COc1cccc(N2CCN(c3nc(C(=O)NCc4ccncc4)cs3)CC2)c1	i	35.5µM*	?	i	?	27.3µM*	21.7µM*	-18.5%	27.3µM*
Cc1nc(CN2C(=O)OC3(CCN(Cc4c[nH]c5ccccc45)CC3)C2(C)c2ccccc2)cs1 (stereo not given)	i	?	20µM*	i	-21.2%	?	?	1.4%	0.6%
C=CCNC(=O)c1cnn2cc(C)ccc12	?	-6.2%[230 µM]	-25.1%[174 µM]	i	0.0%[70.6 µM]	.	.	.	.
